Source: PubChem (several laboratories)
PrPC TRFRET: cell surface PrPC inhibition, primary TR-FRET screen. P04156. TR-FRET read-out. inhibition, % at 13.8 µM. actives 0.43% (n = 370,000). AID 720596; in the data active = inhibition above about 24%
PrP UTR inh: suppresses PrP 5' UTR mRNA reporter expression; cell-based PrP 5' UTR mRNA reporter, plate reader; inhibition, % (concentration not given with the values); actives 0.35% (n = 340,000); AID 488862; in the data active = inhibition above about 52%
CCHF vOTU inh-1: blocks the CCHF virus ovarian tumor domain protease | CCHFV vOTU protease, Pep-AMC fluorescence | inhibition, % at 11.5 µM | actives 0.55% (n = 370,000) | AID 651958
SARS 3CLpro inh: SARS-CoV 3CLpro protease inhibition; P0C6X7; recombinant SARS-CoV 3CLpro, quenched FRET peptide cleavage; inhibition, % at 6 µM; actives 0.14% (n = 290,000); AID 1706; in the data active = inhibition above about 12%
CCHF vOTU inh-2: confirmation of CCHF virus vOTU protease inhibitors | inhibition, % at 11.5 µM | AID 686976 | Recombinant CCHFV vOTU, Pep-AMC fluorescence | actives 17% (n = 1,900) | shares compounds with CCHF vOTU inh-1
Each line names hits and unclear results; the compound was inactive in the other large screens (follow-up assays come after a bar, where shown). Only some compounds are listed: those with a hit (about 1.3% of all), similar ones and a draw of the others. Rule as the data show it, unless noted: active = inhibition above about 30%; inactive = the rest.

CCOC(=O)c1c(NC(=O)/C=C/C(=O)O)sc(C)c1-c1ccc(C(C)(C)C)cc1	CCHF vOTU inh-1 45 | CCHF vOTU inh-2 inactive
OCCCc1cn(Cc2ccccc2)c2ccccc12	none
CCCCCC(=O)N/N=C/c1ccc([N+](=O)[O-])o1	none
COc1cc2c(cc1NC(=O)c1cccnc1)oc1ccccc12	none
CCc1nn(CCCC(=O)NCc2ccccc2Br)c(=O)c2cc3occc3n12	CCHF vOTU inh-1 47 | CCHF vOTU inh-2 inactive
CC(C)C[C@H](NC(=O)c1nc[nH]c1C(=O)NCCCCCNC(=O)OC(C)(C)C)C(=O)OCc1ccccc1	CCHF vOTU inh-1 30 | CCHF vOTU inh-2 inactive
CC1(C)OCC(C2CC(c3ccccc3)NS(=O)(=O)O2)O1 (stereo unspecified)	none
Cc1nc(N2CCOCC2)nc(N2CCCCC2)c1[N+](=O)[O-]	CCHF vOTU inh-1 44 | CCHF vOTU inh-2 inactive
COc1ccc(NS(=O)(=O)c2cccc(C(=O)N3CCN(C/C=C/c4ccccc4)CC3)c2)cc1	CCHF vOTU inh-1 30 (no result: PrP UTR inh, SARS 3CLpro inh) | CCHF vOTU inh-2 inactive
O=C(N/N=C/c1ccc(Cl)cc1Cl)c1ccc(-n2cnnn2)cc1	none (no result: SARS 3CLpro inh)
CC(=O)N1CCN(c2ccc(N)cc2)CC1	CCHF vOTU inh-1 38 (no result: SARS 3CLpro inh) | CCHF vOTU inh-2 inactive
CCCCCCC[n+]1ccc(-c2cc[n+](CCCCCCC)cc2)cc1	none
O=C(N/C(=C/c1ccc(Br)cc1)C(=O)N1CCOCC1)c1ccco1	none
Cc1nnc(N/N=C/c2ccccc2F)n1N	CCHF vOTU inh-1 75.2 | CCHF vOTU inh-2 inactive
CC(=O)/C=C/c1ccccc1	none (no result: SARS 3CLpro inh)
Nc1ccc2cc3ccc(N)cc3nc2c1	CCHF vOTU inh-1 53 (no result: PrP UTR inh, SARS 3CLpro inh) | CCHF vOTU inh-2 30
Brc1ccc(Oc2ccc(Br)cc2Br)c(Br)c1	none (no result: SARS 3CLpro inh)
Cc1onc(-c2ccccc2)c1C(=O)N/N=C/c1ccc(O)c([N+](=O)[O-])c1	CCHF vOTU inh-1 33 | CCHF vOTU inh-2 inactive
CC(OC(=O)c1cccc(-n2cnnn2)c1)C(=O)Nc1ccc(F)cc1Cl (stereo unspecified)	CCHF vOTU inh-1 33 (no result: SARS 3CLpro inh) | CCHF vOTU inh-2 inactive
COC(=O)CCCC1=CC2=C(c3ccccc3)C(=O)C(C)(OC(=O)C3CCCC3)C(=O)C2=CN1C1CCCC1 (stereo unspecified)	none (no result: SARS 3CLpro inh)
CS(=O)(=O)N(CC(=O)N1CCCC1)c1ccccc1F	none
Cc1cc(C)c2nc(N3C(=O)C(O)=C(C(=O)c4ccco4)C3c3ccc(O)cc3)sc2c1 (stereo unspecified)	CCHF vOTU inh-1 34 (no result: SARS 3CLpro inh) | CCHF vOTU inh-2 inactive
Cc1nnc(N/N=C/c2ccccc2C(F)(F)F)n1N	CCHF vOTU inh-1 65.1 | CCHF vOTU inh-2 inactive
CN1CCc2c(sc(N)c2C(=O)c2ccc(Cl)cc2)C1	none
CN(c1ccc(OCc2nnc(-c3ccccc3)o2)cc1)S(=O)(=O)c1ccccc1	none
O=c1c2ccccc2nc(SCc2cc(F)cc3c2OCOC3)n1Cc1ccco1	none
COc1ccc(-c2cc(C3CC3)nc(N)c2C#N)cc1	none (no result: PrP UTR inh)
Cc1cccc(N/C=C(\[N+](=O)[O-])S(=O)(=O)c2ccccc2)c1	none
Cc1ccc(CNC(=O)c2ccc(S(=O)(=O)Nc3c(C)n(C)n(-c4ccccc4)c3=O)cc2)cc1	none
CC(C)C(=O)N1CCN(c2c(Cl)cccc2[N+](=O)[O-])CC1	none
CCS(=O)(=O)NCc1ccc2c(c1)cc(C)n2C	none
COc1ccc(/C=N/Nc2nncn2N)cc1Br	CCHF vOTU inh-1 91 | CCHF vOTU inh-2 inactive
CCCCCCCCN1C(=O)[C@@H](CC(=O)NCCCOCCCC)C[C@@]2(C(=O)OC)C1=C[C@H](COCc1ccccc1)O[C@@H]2C	CCHF vOTU inh-1 30.4 (no result: PrP UTR inh, SARS 3CLpro inh) | CCHF vOTU inh-2 inactive
CCOC(=O)c1sc(N2C(=O)C(O)=C(C(=O)c3ccco3)C2c2cccc(Cl)c2)nc1C (stereo unspecified)	CCHF vOTU inh-1 42 | CCHF vOTU inh-2 inactive
COc1ccc(NC(=O)c2cccnn2)cc1	none
COc1cccc(/C=N/Nc2nnc(C)n2N)c1O	CCHF vOTU inh-1 88.5 | CCHF vOTU inh-2 inactive
CCOC(=O)C1=CCC(c2cc3ccc(OC)cc3n2C(=O)OC(C)(C)C)NC1 (stereo unspecified)	CCHF vOTU inh-1 34 (no result: PrP UTR inh, SARS 3CLpro inh) | CCHF vOTU inh-2 inactive
CC1=CCC(C(=O)O)C(C(=O)Nc2nc3ccc(S(C)(=O)=O)cc3s2)C1 (stereo unspecified)	none
CCOC(=O)c1oc2c(c1C)/C(=N/O)CCC2	CCHF vOTU inh-1 33 | CCHF vOTU inh-2 inactive
Nc1ccc(S(=O)(=O)Nc2nccc(/C=C/c3ccc(Cl)cc3)n2)cc1	none
Cc1csc(NC(=O)C2CCN(S(=O)(=O)c3cccs3)CC2)n1	none
COC(=O)[C@]12C[C@H](CC(=O)NCc3cccc4ccccc34)C(=O)N(Cc3cccc4ccccc34)C1=C[C@H](C(C)(C)C)O[C@@H]2C	none (no result: PrP UTR inh, SARS 3CLpro inh)
CCOCC1(CCc2ccccc2)C(=O)NC(=S)NC1=O	none (no result: SARS 3CLpro inh)
Cc1cccc(N=C2NC(=O)S/C2=C\c2ccco2)c1	none
COC(=O)CCC(=O)OC1(C)C(=O)C2=CN(C(CO)CO)C(c3ccc(OC)cc3)=CC2=C(Br)C1=O (stereo unspecified)	CCHF vOTU inh-1 31 (no result: PrP UTR inh, SARS 3CLpro inh) | CCHF vOTU inh-2 inactive
O=C1Nc2ccccc2C1=Nc1cccc([N+](=O)[O-])c1	none
Cc1ccccc1-c1cc(=O)c2c(O)cccc2o1	CCHF vOTU inh-1 35 (no result: SARS 3CLpro inh) | CCHF vOTU inh-2 inactive
CC(C)(C)OC(=O)N1CCCC(C(=O)Nc2cccc(C(=O)NCCCCc3ccccc3)c2)C1 (stereo unspecified)	CCHF vOTU inh-1 35 (no result: SARS 3CLpro inh) | CCHF vOTU inh-2 inactive
CC[C@@]1(O)C(=O)OCc2c1cc1n(c2=O)Cc2cc3ccccc3nc2-1	none (no result: PrPC TRFRET, PrP UTR inh, CCHF vOTU inh-1)
Cc1ccc(S(=O)(=O)CCC(=O)NCCN2C(=O)S/C(=C\c3ccccc3)C2=O)cc1	CCHF vOTU inh-1 40 | CCHF vOTU inh-2 inactive
COC(=O)c1cc(NS(=O)(=O)c2ccc(N3CCC(C)CC3)c([N+](=O)[O-])c2)cc(C(=O)OC)c1	CCHF vOTU inh-1 34 | CCHF vOTU inh-2 inactive
COC(=O)CCCC1=CC2=C(c3ccccc3)C(=O)C(C)(OC(=O)C3CCCC3)C(=O)C2=CN1C1CCCCC1 (stereo unspecified)	CCHF vOTU inh-1 33 (no result: SARS 3CLpro inh) | CCHF vOTU inh-2 inactive
O=C(Cc1ccc2c(c1)OCO2)NN=Cc1ccc([N+](=O)[O-])o1	CCHF vOTU inh-1 32 (no result: SARS 3CLpro inh) | CCHF vOTU inh-2 inactive
COc1ccc(-n2cnc3scc(-c4ccc(OC)c(OC)c4)c3c2=O)cc1	none
O=C(Nc1ccc2ccccc2n1)Nc1ccccc1F	none
CC(C)(C)c1ccc(S(=O)(=O)NC(=O)C2(C)CCN2C(=O)C2(c3ccc(Cl)cc3)CC2)cc1 (stereo unspecified)	CCHF vOTU inh-1 31 (no result: PrP UTR inh, SARS 3CLpro inh) | CCHF vOTU inh-2 inactive
OC(c1ccc(Cl)c(F)c1)c1ncc(-c2cccc(C(F)(F)F)c2)[nH]1 (stereo unspecified)	CCHF vOTU inh-1 36 (no result: PrP UTR inh, SARS 3CLpro inh) | CCHF vOTU inh-2 inactive
CCOC(=O)c1c(NC(=O)/C=C\C(=O)O)sc(C)c1-c1ccccc1	none
COCCOC(=O)c1[nH]c2c(c1C)C(=O)CC(c1ccco1)C2 (stereo unspecified)	none
O=C1C=C(O)c2cccc(O)c2C1=O	CCHF vOTU inh-1 94 (no result: SARS 3CLpro inh) | CCHF vOTU inh-2 inactive
CCN(CC)CCCNc1ncnc2scc(-c3ccc(F)cc3)c12	none
Cc1ccccc1CSCC(=O)Nc1ccccc1F	none
